Laboratory results from PubChem BioAssay (NCATS).
“And” between values parts separate entries of the source, which are not always exact repeats. Equal values may be shown once. Records with an inconclusive call do not appear. The source made the active and inactive calls. Unless noted, the call rests on the fitted dose curve; in most records, active means well fitted cell-killing curve with a large enough effect; inconclusive means small, poorly fitted or top-dose-only effect; inactive means flat fitted curve, though single readings scatter.

Target: Phenylethanolamine N-methyltransferase (Homo sapiens) (UniProt P11086)
Assay: Confirmatory Screen for Target Class Profiling of Small Molecule Inhibitors of Methyltransferases (AID 1745852)
Conditions: MTase-Glo luminescence, SAH detection, recombinant enzyme; measured here: PNMT max response; stronger effect = lower value

Chain of Phenylethanolamine N-methyltransferase (Homo sapiens) (P11086 whole entry, looked up): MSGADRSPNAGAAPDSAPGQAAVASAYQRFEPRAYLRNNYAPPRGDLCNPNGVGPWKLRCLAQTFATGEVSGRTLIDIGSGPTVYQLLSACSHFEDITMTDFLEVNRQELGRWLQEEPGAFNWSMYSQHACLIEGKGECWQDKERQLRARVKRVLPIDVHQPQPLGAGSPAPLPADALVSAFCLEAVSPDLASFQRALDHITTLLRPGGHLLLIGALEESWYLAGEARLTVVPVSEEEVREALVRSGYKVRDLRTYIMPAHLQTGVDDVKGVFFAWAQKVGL

**Q.** Which activity does the source give for `O=C1Nc2ccc(Cl)cc2[C@@](C#CC2CC2)(C(F)(F)F)O1` here?
**A.** The activity was -2.33%.

**Q.** Which activity does the source give for `Cc1ccc2nc(N)[nH]c(=O)c2c1Sc1ccncc1` here?
**A.** Its activity is 1.12%.

**Q.** Which activity does the source give for `Cc1cc(N)c2ccccc2[n+]1CCCCCCCCCC[n+]1c(C)cc(N)c2ccccc21` here?
**A.** Its activity is 3.98%.

**Q.** Which activity does the source give for `COc1ccc(Cl)cc1C(=O)NCCc1ccc(S(=O)(=O)NC(=O)NC2CCCCC2)cc1` here?
**A.** Its activity is -3.2%.

**Q.** Which activity does the source give for `C[C@]12CC[C@@H]3c4ccc(O)cc4CC[C@H]3[C@@H]1CCC2=O` here?
**A.** The activity was -0.307%.

**Q.** For `CC(C)(C)[C@]1(O)CCN2C[C@H]3c4ccccc4CCc4cccc(c43)[C@@H]2C1`, which activity is on record?
**A.** The activity was -4.4%.

**Q.** With `CN1CCN(C2Cc3ccccc3Sc3ccc(Cl)cc32)CC1` (stereo not drawn) as the compound, how does the activity read?
**A.** Its activity is 8.62%.

**Q.** Which activity does the source give for `NC(N)=NCCC[C@H](N)C(=O)O` here?
**A.** Its activity is 6.66%.

**Q.** Which activity does the source give for `CN(C)CC[C@@H](c1ccc(Cl)cc1)c1ccccn1` here?
**A.** Its activity is -1.72%.

**Q.** Which activity does the source give for `Cc1cc(C(C#N)c2ccc(Cl)cc2)c(Cl)cc1NC(=O)c1cc(I)cc(I)c1O` (stereo not drawn) here?
**A.** The activity was -74.7%.

**Q.** With `CCN(CC)CCCC(C)Nc1c2ccc(Cl)cc2nc2ccc(OC)cc12` (stereo not drawn) as the compound, how does the activity read?
**A.** The activity was 3.56% and -4.16%.

**Q.** For `CC(C)(O)c1ccccc1CC[C@@H](SCC1(CC(=O)O)CC1)c1cccc(/C=C/c2ccc3ccc(Cl)cc3n2)c1`, which activity is on record?
**A.** Its activity is -2.75%.

System: not listed separately
Assay: NCATS anti-infectives library activity on HEK293 viability as a counter-qHTS vs the C. elegans viability qHTS (AID 1745854);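 further: HEK293 cells exposed to compounds for 24 hr before the viability read; on the % scale 0 is the no-effect control and ±100 the full control effect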
Conditions: HEK293 viability counter-screen; series mostly up to 41.8 µM; activity change, negative = cytotoxicity: at the top concentration
Method in brief: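 Compounds were acoustically plated (several concentrations, 1:5, final up to 41.7 uM), then 1500 HEK293 cells added per well and incubated 24 hr at 37C, 5% CO2. CellTiter-Glo was added and luminescence read after 10 min.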

**Q.** Which “activity change, negative = cytotoxicity” value does the source give for `CCCCc1ncc(/C=C(\Cc2cccs2)C(=O)O)n1Cc1ccc(C(=O)O)cc1` here?
**A.** The value was 0.51% (inactive).

**Q.** With `NCC(=O)CCC(=O)O` as the compound, how does the “activity change, negative = cytotoxicity” value read?
**A.** The value was -9.64% (inactive).

**Q.** For `Cc1ncc(COP(=O)(O)O)c(C=O)c1O`, which “activity change, negative = cytotoxicity” value is on record?
**A.** Its value is 5.42% (inactive).

**Q.** For `COc1ccc2cc1Oc1ccc(cc1)C[C@H]1c3c(cc4c(c3Oc3cc5c(cc3OC)CCN(C)[C@@H]5C2)OCO4)CCN1C`, which “activity change, negative = cytotoxicity” value is on record?
**A.** The value was -13.5% (inactive).

**Q.** For `CC(CN1c2ccccc2Sc2ccccc21)N(C)C` (stereo not drawn), which “activity change, negative = cytotoxicity” value is on record?
**A.** Its value is 3.1% (inactive).

**Q.** With `CCOc1nc2cccc(C(=O)O)c2n1Cc1ccc(-c2ccccc2-c2nn[nH]n2)cc1` as the compound, how does the “activity change, negative = cytotoxicity” value read?
**A.** Its value is 10.4% (inactive).

**Q.** With `CCCCCCCCCCCCCCCC(=O)NCCO` as the compound, how does the “activity change, negative = cytotoxicity” value read?
**A.** The value was 5.15% (inactive).

**Q.** With `O=C(O)c1ccccn1` as the compound, how does the “activity change, negative = cytotoxicity” value read?
**A.** The value was 11.9% (inactive).

**Q.** Which “activity change, negative = cytotoxicity” value does the source give for `O=C(O)c1ccccc1O` here?
**A.** Its value is -3.62% (inactive).

**Q.** Which “activity change, negative = cytotoxicity” value does the source give for `O=c1cc(CO)occ1O` here?
**A.** The value was -2% [at 83.3 µM] (inactive).

**Q.** For `CN(C)CCCN1c2ccccc2Sc2ccc(Cl)cc21`, which “activity change, negative = cytotoxicity” value is on record?
**A.** Its value is -16.7% (inactive).

**Q.** Which “activity change, negative = cytotoxicity” value does the source give for `NC(=O)c1ncn([C@@H]2O[C@H](CO)[C@@H](O)[C@H]2O)n1` here?
**A.** Its value is -4.69% (inactive).

**Q.** For `Nc1nc2c(ncn2CCC(CO)CO)c(=O)[nH]1`, which “activity change, negative = cytotoxicity” value is on record?
**A.** The value was 1.06% (inactive).

System: not listed separately
Assay: NCATS anti-infectives library activity on the primary C. elegans qHTS viability assay (AID 1745855; calls by dose curve)
Conditions: C. elegans worm area imaging, day 7; at 41.8 µM (top of the series)
Method in brief: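 Viability read-out is GFP fluorescence of PE254-GFP-FLuc C. elegans, measured by laser cytometry (488 nm) at day 0, 3 and 7. Ten L1 worms per well were incubated 7 days at 21 °C with compounds and bacterial capsules in S medium.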

**Q.** Which outcome does the source give for `CCCCc1ncc(/C=C(\Cc2cccs2)C(=O)O)n1Cc1ccc(C(=O)O)cc1` here?
**A.** The outcome was “inactive”.

**Q.** Which outcome does the source give for `CCOc1nc2cccc(C(=O)O)c2n1Cc1ccc(-c2ccccc2-c2nn[nH]n2)cc1` here?
**A.** Its outcome is “inactive”.

**Q.** Which outcome does the source give for `CC[C@H]1CN2CCc3cc(OC)c(OC)cc3[C@@H]2C[C@@H]1C[C@H]1NCCc2cc(OC)c(OC)cc21` here?
**A.** Its outcome is “inactive”.
